Here are results for 25 sequences from PMC7672089, “Two nuclear effectors of the rice blast fungus modulate host immunity via transcriptional reprogramming”.

In the first assay the target is T1, MoHTR1 (Magnaporthe oryzae, UniProt Q2KEJ2 20-198).
T1 sequence: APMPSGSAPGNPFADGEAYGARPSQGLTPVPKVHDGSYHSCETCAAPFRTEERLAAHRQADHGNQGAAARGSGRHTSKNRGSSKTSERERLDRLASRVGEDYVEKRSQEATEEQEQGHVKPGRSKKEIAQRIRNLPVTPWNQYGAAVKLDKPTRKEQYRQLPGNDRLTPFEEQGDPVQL
The assay can be described thus: array; high values mean tight binding. The conditions noted are these: protein: recombinant; tags: DsRed; 6xHis (pET-32a vector); dsDNA, one strand shown.
Take AACTCCTC: the binding signal was determined as 22100 a.u.
On the same count and under the same terms, to CCAACTCC belongs 20800 a.u.
Same read-out and setting: to CTCAACTC belongs 24700 a.u; to CCTCCTCC, 21700 a.u; to CAATCTCC, 20800 a.u.
The same measure, in the same setting: to CCATACAC belongs 14100 a.u.
Turning to CTCATACC, the binding signal is 25600 a.u.
Same read-out and setting: to CTCTAATC belongs 21800 a.u; to CCTCCACC, 23900 a.u.
On the same count and under the same terms, the figure for CATACTCC is 19100 a.u; for CCTCAATC it is 19700 a.u; for TCAATCTC it is 23900 a.u.
The same measure, in the same setting: the figure for CCGCCACC is 13400 a.u; for CTCCAACC it is 14800 a.u.
Consider CTTCAATC, for which the binding signal came out at 21100 a.u.
For CAATCTTC, the binding signal amounted to 27900 a.u.
Still for that read-out and setting: to CAATCCTC belongs 20100 a.u; to CCACCTCC, 24000 a.u.
Same read-out and setting: the figure for CTAACTCC is 22500 a.u; for TCCAATCC it is 22900 a.u; for TCTCAATC it is 24100 a.u.
Same read-out and setting: to AACTCTCC belongs 21600 a.u.

The target of another assay is T2, MoHTR2 (Magnaporthe oryzae, UniProt G5EHQ6 19-110).
T2 sequence: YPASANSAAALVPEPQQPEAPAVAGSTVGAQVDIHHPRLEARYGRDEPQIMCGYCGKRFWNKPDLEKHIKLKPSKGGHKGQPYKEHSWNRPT
Nature of the assay: array; high values mean tight binding. The following applies: protein: recombinant; tags: DsRed; 6xHis (pET-32a vector); dsDNA, one strand shown.
Regarding CCGCCTCC, the binding signal was determined as 8800 a.u.
On to CCTCCTCC, for which the binding signal came to 10800 a.u.
Same read-out and setting: the figure for CCTCCGCC is 9500 a.u.
In the case of CATACCTC, the binding signal came to 8490 a.u.
Still for that read-out and setting: to CCTCCACC belongs 11600 a.u; to CCACCTCC, 11800 a.u.
